The values that follow come from PubChem BioAssay.

Experiment [1] is described as follows: optical density shifts of acrAB sulA E. coli – strain DRC41, OD650, 48 h, E. coli filamentation inducer project, primary screen (AID 1152).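 Also: E. coli MC1000 strain DRC41 lacking acrAB efflux pump and sulA.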 The following applies: higher = more signal, called active from +8 up or from −8 down.
The nature of experiment [2]: probe aLefty1 binding on compound microarray – biochemical, small-molecule microarray, 635/667 nm fluorescence, primary screen (AID 1153).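 Also: score merges spot fluorescence with signal-to-noise ratio from the scanned slide images.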 Conditions: higher = more signal.
The nature of experiment [3]: plasmodial surface anion channel blockers, osmotic lysis – cell-based, P. falciparum Indochina, OD700, 1 h, primary screen (AID 1154). The following applies: P. falciparum Indochina infected RBC osmotic lysis, higher = more signal, called active from +8 up or from −8 down.
The nature of experiment [4]: plasmodial surface anion channel blockers, osmotic lysis – cell-based, P. falciparum Indochina, OD700, 2 h, primary screen (AID 1155).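 Also: lysis reports solute entry through the parasite surface anion channel PSAC.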 The following applies: P. falciparum Indochina infected erythrocytes, higher = more signal, called active from +8 up or from −8 down.
Experiment [5] in a line: changes in parasitized red cell lysis, either direction – P. falciparum Indochina, OD700, 3 h, PSAC antagonist project, primary screen (AID 1156). The following applies: P. falciparum-infected erythrocytes, osmotic lysis, higher = more signal, called active from +8 up or from −8 down.
Experiment [6] is described as follows: plasmodial surface anion channel blockers, osmotic lysis – cell-based, P. falciparum Indochina, OD700, 18 h, primary screen (AID 1157). Conditions: P. falciparum Indochina infected erythrocytes, osmotic lysis OD700, 18 h; higher = more signal, called active from +8 up or from −8 down.
A short description of experiment [7]: S6 kinase pathway phospho-S6 level changes – cell-based, A549, cytoblot, luminescence, serum-stimulated, primary screen (AID 1158).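 Also: serum-stimulated A549 lung adenocarcinoma cells; signal is phosphorylated S6 detected by cytoblot immunostaining with HRP secondary.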 The following applies: 5 h, higher = more signal.
In experiment [8] the target is NADPH oxidase 2 (Homo sapiens) (UniProt P04839). In words: compounds shifting NOX2 Amplex Red fluorescence – cell-based, HEK293-NOX2, PMA-stimulated, NOX inhibitor project, primary screen (AID 1159). Also: test concentration not given here. Conditions: 45 min, higher = more signal, called active from +8 up or from −8 down.
For experiment [9], the target named is NADPH oxidase 4 (Homo sapiens) (UniProt Q9NPH5). The experiment is described as follows: compounds shifting NOX4 Amplex Red fluorescence – cell-based, HEK293-NOX4, tetracycline-induced, NOX inhibitor project, primary screen (AID 1160). Conditions: HEK293-NOX4, Amplex Red H2O2 fluorescence, 45 min; higher = more signal, called active from +8 up or from −8 down.

In experiment [10] the target is NADPH oxidase 5 (Homo sapiens) (UniProt Q96PH1). The experiment is described as follows: compounds shifting NOX5 Amplex Red fluorescence – cell-based, HEK293-NOX5, NOX inhibitor project, primary screen (AID 1161). Conditions: HEK293-NOX5, ionomycin, 45 min, higher = more signal.
Experiment [11] in a line: compound effects on lung adenocarcinoma cell viability – A549, calcein-AM fluorescence, 48 h, basal, profiling panel (AID 1162). Also: test concentration not given here. The following applies: higher = more signal.
Experiment [12] is described as follows: compound effects on differentiated 3T3-L1 adipocyte viability – cell-based, 3T3-L1 adipocytes, calcein-AM fluorescence, 48 h, basal, profiling panel (AID 1163). Also: test concentration not given here. The following applies: 3T3-L1 adipocytes viability, higher = more signal.
Experiment [13] in a line: compound effects on hepatocellular carcinoma cell viability – HepG2, calcein-AM fluorescence, 48 h, basal, profiling panel (AID 1164). Also: test concentration not given here. The following applies: higher = more signal.
Experiment [14] can be described thus: compound effects on multiple myeloma cell viability – MM1S, calcein-AM fluorescence, 48 h, basal, profiling panel (AID 1165).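 Also: viability of MM1S multiple myeloma cells under basal unstimulated conditions; test concentration not given here.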 The following applies: higher = more signal.
A short description of experiment [15]: calcein-AM signal in unstimulated myeloma cells – cell-based, calcein-AM fluorescence, 48 h, PK04 Diversity Set, profiling panel (AID 1166).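 Also: cells grown under basal conditions without added stimulus; test concentration not given here.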 Conditions: RPMI8226 myeloma viability, higher = more signal.
The nature of experiment [16]: JC-1 mitochondrial signal, unstimulated HepG2 cells – cell-based, JC-1 fluorescence, 24 h, 100 nL compound, profiling panel (AID 1167). Also: test concentration not given here. The following applies: HepG2 mitochondrial potential, higher = more signal.
Experiment [17] can be described thus: JC-1 mitochondrial signal, unstimulated adipocytes – cell-based, JC-1 fluorescence, 3T3-L1 adipocytes, 24 h, 100 nL compound, profiling panel (AID 1168). Also: test concentration not given here. The following applies: JC-1 mitochondrial fluorescence, higher = more signal, called active from +8 up or from −8 down.
A short description of experiment [18]: JC-1 mitochondrial signal, unstimulated myeloma cells – cell-based, JC-1 fluorescence, RPMI8226, 24 h, 100 nL compound, profiling panel (AID 1169). Also: test concentration not given here. Conditions: JC-1 mitochondrial potential fluorescence, higher = more signal.
Experiment [19] can be described thus: JC-1 mitochondrial signal, unstimulated MM1S myeloma – cell-based, JC-1 fluorescence, 24 h, 100 nL compound, profiling panel (AID 1170). Also: test concentration not given here. The following applies: MM1S mitochondrial potential, higher = more signal.
Experiment [20] is described as follows: resazurin metabolic signal in A549 cells – cell-based, resazurin fluorescence, 24 h, PK04 Diversity Set, profiling panel (AID 1171). Also: test concentration not given here. Conditions: A549 viability, higher = more signal, called active from +8 up or from −8 down.

Each structure is given as a SMILES string. Active and inactive are the calls of the source.

Sequence of NADPH oxidase 5 (Homo sapiens) (Q96PH1 whole entry, looked up): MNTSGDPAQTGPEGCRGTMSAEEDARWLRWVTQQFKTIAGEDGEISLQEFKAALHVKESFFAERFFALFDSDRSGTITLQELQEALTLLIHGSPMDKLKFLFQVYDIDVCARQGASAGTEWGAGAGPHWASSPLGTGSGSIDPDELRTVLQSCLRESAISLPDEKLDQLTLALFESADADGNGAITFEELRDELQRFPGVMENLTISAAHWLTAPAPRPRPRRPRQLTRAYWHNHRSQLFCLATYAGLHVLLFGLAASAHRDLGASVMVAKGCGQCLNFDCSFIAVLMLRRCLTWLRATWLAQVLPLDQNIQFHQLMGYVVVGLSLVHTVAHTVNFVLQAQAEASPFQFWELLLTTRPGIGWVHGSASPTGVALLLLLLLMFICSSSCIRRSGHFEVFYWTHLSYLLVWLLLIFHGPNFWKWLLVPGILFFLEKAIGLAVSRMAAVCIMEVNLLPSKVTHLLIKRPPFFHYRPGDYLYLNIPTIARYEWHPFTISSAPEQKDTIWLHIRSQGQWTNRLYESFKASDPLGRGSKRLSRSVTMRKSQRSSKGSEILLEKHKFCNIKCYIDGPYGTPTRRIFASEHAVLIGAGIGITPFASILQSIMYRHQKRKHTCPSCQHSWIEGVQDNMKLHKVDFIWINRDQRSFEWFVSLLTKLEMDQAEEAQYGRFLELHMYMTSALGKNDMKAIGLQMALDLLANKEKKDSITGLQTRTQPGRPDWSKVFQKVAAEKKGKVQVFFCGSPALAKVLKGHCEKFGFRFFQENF
Sequence of NADPH oxidase 4 (Homo sapiens) (Q9NPH5 whole entry, looked up): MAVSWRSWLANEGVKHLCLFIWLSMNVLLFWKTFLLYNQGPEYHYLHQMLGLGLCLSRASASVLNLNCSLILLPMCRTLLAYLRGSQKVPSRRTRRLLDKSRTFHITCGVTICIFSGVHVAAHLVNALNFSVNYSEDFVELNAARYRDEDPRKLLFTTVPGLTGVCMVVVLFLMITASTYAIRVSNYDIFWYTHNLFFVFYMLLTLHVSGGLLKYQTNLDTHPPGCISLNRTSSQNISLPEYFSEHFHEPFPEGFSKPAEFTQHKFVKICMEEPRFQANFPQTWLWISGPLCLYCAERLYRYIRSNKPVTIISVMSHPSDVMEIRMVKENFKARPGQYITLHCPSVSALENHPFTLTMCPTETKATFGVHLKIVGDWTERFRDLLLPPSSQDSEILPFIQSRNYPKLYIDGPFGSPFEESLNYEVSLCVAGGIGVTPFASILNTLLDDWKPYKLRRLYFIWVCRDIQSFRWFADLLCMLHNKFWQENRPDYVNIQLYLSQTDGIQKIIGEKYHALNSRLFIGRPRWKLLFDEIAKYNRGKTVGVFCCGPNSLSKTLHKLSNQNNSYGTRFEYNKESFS
Sequence of NADPH oxidase 2 (Homo sapiens) (P04839 whole entry, looked up): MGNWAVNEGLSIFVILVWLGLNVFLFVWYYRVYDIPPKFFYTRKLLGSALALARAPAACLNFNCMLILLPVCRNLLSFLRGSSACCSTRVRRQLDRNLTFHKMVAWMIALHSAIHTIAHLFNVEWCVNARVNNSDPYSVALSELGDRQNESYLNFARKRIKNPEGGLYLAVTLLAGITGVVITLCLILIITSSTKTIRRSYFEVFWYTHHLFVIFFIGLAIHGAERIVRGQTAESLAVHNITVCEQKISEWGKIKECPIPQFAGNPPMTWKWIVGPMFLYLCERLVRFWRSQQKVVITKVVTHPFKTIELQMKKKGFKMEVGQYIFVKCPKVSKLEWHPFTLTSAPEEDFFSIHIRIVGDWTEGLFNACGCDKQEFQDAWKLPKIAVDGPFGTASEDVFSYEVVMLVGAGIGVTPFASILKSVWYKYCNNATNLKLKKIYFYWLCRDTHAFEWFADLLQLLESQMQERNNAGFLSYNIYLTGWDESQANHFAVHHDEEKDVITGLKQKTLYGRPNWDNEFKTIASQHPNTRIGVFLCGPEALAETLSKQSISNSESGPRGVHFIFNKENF

As to `[N-]=[N+]=NCc1ccccc1[C@@H]1OC(c2ccc(OCCCO)cc2)=N[C@]1(Cc1ccccc1N=[N+]=[N-])C(=O)NCC(O)CO` (stereo not given in full), the z-score in [1] was 0.553 (inactive); in experiment [3] it was 20.2 (active); in [4], 5.06 (inactive); in experiment [5], 1.09 (inactive); in [6], 1.1 (inactive); in [7], -0.0256. The z-score was -0.868 (inactive) in [8]; 0.704 (inactive) in experiment [9]; 1.5 in experiment [10]; -0.619 in [11]; 0.0728 in experiment [12]; -0.326 in experiment [13]. The z-score in experiment [14] is -1.78; in [15] it was -1.57; in [16], -0.686; in experiment [17] it was 0.265 (inactive); in [18], -1.2; in experiment [19], -0.6. Also, the z-score in experiment [20] was -1.09 (inactive). This compound had a composite z-score in [2] of 1.31.
For `CC(=O)NCCCC[C@@H]1NC(=O)[C@H]2C[C@@H](C(=O)NCCCCCCNC(=O)CS)[C@@H](c3cccc(OCCO)c3)N2C1=O`, the z-score in experiment [1] was -0.337 (inactive); in [3], 3.07 (inactive); in experiment [4] it was 0.858 (inactive); in experiment [5], 1.18 (inactive); in experiment [6], 0.448 (inactive); in [7], -0.754. In addition, the z-score was 1.6 (inactive) in experiment [8]; -0.667 (inactive) in experiment [9]; 0.443 in experiment [10]; -0.769 in [11]; 0.251 in [12]; -0.644 in experiment [13]. For the same compound, the z-score in [14] is -0.504; in experiment [15] it was 0.236; in [16], -1.4; in experiment [17] it was -0.306 (inactive); in experiment [18], 0.186; in experiment [19], -0.0983. Moreover, in experiment [20], the z-score was -0.131 (inactive). In addition, the composite z-score in [2] is -0.101.
With `C=C(C)[C@@H]1CC=C(C(O)C2C=CC3C(=O)N(C)C(=O)C3N2Nc2ccc([N+](=O)[O-])cc2[N+](=O)[O-])CC1` (stereo not given in full), the z-score in experiment [1] is -1.03 (inactive); in [3] it was 22.8 (active); in [4] it was 6.33 (inactive); in experiment [5] it was 0.0383 (inactive); in experiment [6], 1.46 (inactive); in experiment [7], -1.42. The z-score is -0.188 (inactive) in experiment [8]; 0.811 (inactive) in experiment [9]; 2.85 in experiment [10]; -0.34 in [11]; -0.924 in [12]; -0.303 in experiment [13]. Also, the z-score in experiment [14] was -0.731; in experiment [15], -2.48; in experiment [16] it was -0.286; in experiment [17], -1.71 (inactive); in experiment [18] it was 0.553; in [19], -0.755. Besides, in [20], the z-score is -0.375 (inactive). In [2], the composite z-score was found to be 0.807.
Regarding `COC(=O)[C@@]1(Cc2ccccc2)N=C(c2ccc(OCCCO)cc2)O[C@H]1c1ccccc1CN=[N+]=[N-]`, the z-score in experiment [1] is 1.11 (inactive); in [3] it was 23 (active); in experiment [4], 7.26 (inactive); in experiment [5], -0.202 (inactive); in [6] it was 2.21 (inactive); in experiment [7], 0.239. The z-score is -6.02 (inactive) in experiment [8]; -0.914 (inactive) in experiment [9]; -3.31 in experiment [10]; -2.95 in experiment [11]; -0.565 in experiment [12]; -5.45 in [13]. For the same compound, the z-score in [14] was -3.55; in experiment [15], -3.96; in experiment [16] it was -2.16; in [17] it was 1.22 (inactive); in [18], -1.13; in experiment [19] it was -2.9. In experiment [20], the z-score is -5.77 (inactive). For the same compound, the composite z-score in [2] came out at 0.313.
`COc1cc(C(O)C2C=CC3C(=O)N(c4ccccc4)C(=O)C3N2Nc2ccccc2F)cc(OC)c1OC` (stereo not given): the z-score in experiment [1] is -1.19 (inactive); in [3], 5.94 (inactive); in experiment [4] it was 1.25 (inactive); in experiment [5], -0.276 (inactive); in experiment [6], 0.462 (inactive); in [7] it was -1.01. Further, the z-score was -1.67 (inactive) in [8]; -4.07 (inactive) in experiment [9]; -3.16 in [10]; 0.0221 in experiment [11]; -0.603 in experiment [12]; -0.162 in experiment [13]. Also, the z-score is -1.76 in [14]; -1.63 in experiment [15]; -1.15 in [16]; -1.01 (inactive) in experiment [17]; 0.446 in [18]; 0.142 in experiment [19]. For the same compound, the z-score in experiment [20] was -0.28 (inactive). This compound also gave a composite z-score in [2] of 0.149.
